# Compounds with a hit are over-represented: about 1.6% of the library has one in this group of screens.
# KCNQ2 pot – potentiators of rat KCNQ2 potassium channel; B-score at 10 µM; hit rate 0.54% among 310,000; O88943; AID 2239; CHO-K1 KCNQ2, FluxOR thallium flux fluorescence; stronger effect = higher value;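 active = fluorescence ratio B-score at least 3 SD of library B-scores, with initial fluorescence B-score within 3 of them, cut at about 5.3 in these data; same plate scores as AID 2156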;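 note: B-score of peak minus minimum over baseline fluorescence ratio after K+ and Tl+ stimulus; positive B-score means potentiation of KCNQ2 with more thallium influx and brighter signal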
# KCNQ2 block – blocks the rat KCNQ2 potassium channel. B-score at 10 µM. CHO-K1 KCNQ2, FluxOR thallium flux, 20 min; stronger effect = lower value. AID 2156. O88943. hit rate 1.1% among 310,000;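 active = fluorescence ratio B-score at most minus 3 library SDs, with starting brightness B-score within 2 library SDs, cut at about -5.5 in these data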
# Kir21 confirm – confirmation of mouse Kir2.1 potassium channel inhibitors. shares compounds with KCNQ2 pot. Tl flux remaining, % of negative control (stronger effect = lower value), % at 10 µM. Kir2.1-expressing cells, FluxOR thallium flux fluorescence; stronger effect = lower value. hit rate 41% among 2,300;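 active = Primary-screen hit whose thallium flux fell at least 3 control SD below untreated wells in both duplicates, with normal baseline fluorescence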;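 note: 0% = blank wells without stimulus and 100% = stimulated no-compound controls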
# HEK293 Tl flux – parental HEK293 activity in Kir2.1 inhibitor counter-screen; FluxOR signal as % of negative control (100 = no effect), % at 10 µM; hit rate 19% among 2,300; shares compounds with KCNQ2 pot; parental HEK293 cells, FluxOR thallium flux fluorescence; 0% = unstimulated blank wells; AID 2105;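 active = dye signal at least 3 control SD above or below untreated wells in both duplicates, raw fluorescence within 3, either direction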;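 note: percent is based on the flux ratio of peak minus minimum fluorescence over baseline F0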
# CHO-K1 Tl ctr – counter-screen for KCNQ2 potentiators: effect in parental CHO-K1 cells. hit rate 43% among 1,200. activity increase over 3SD of controls, % at 10 µM. shares compounds with KCNQ2 pot. FluxOR thallium flux fluorescence; zero = vehicle mean+3SD, 100% = vehicle-minus-blank window;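 active = signal rise of at least 3 SD above the untreated control mean, in both duplicate wells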;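 note: counter screen of KCNQ2 potentiator hits so any rise reflects channel-independent effects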
# KCNQ1 pot spec – selectivity of KCNQ2 potentiators: effect on human KCNQ1. shares compounds with KCNQ2 pot. CHO KCNQ1 stable, FluxOR thallium flux fluorescence; beyond 3SD, as % of vehicle-control signal. activation over 3SD threshold, % at 10 µM. hit rate 28% among 1,200. AID 2283;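 active = fluorescence ratio rise of at least 3 SD of vehicle wells above their mean, in both replicate wells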;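 note: 0% = vehicle mean plus 3 SD and 100% = vehicle minus unstimulated blank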
# KCNQ2 pot conf – confirmation of rat KCNQ2 potassium channel potentiators; AID 2287; CHO-KCNQ2 cells, FluxOR thallium flux fluorescence; hit rate 68% among 1,200; shares compounds with KCNQ2 pot; potentiation, less the hit threshold, % at 10 µM;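 active = fluorescence ratio rising 3 SD or more over the vehicle control mean in both replicates, plus primary screen hit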;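 note: peak minus minimum thallium fluorescence divided by baseline after K/Tl stimulus; 0% = vehicle mean plus 3 SD and 100% = vehicle minus unstimulated blank difference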
# Kir2-1 sel – tests whether KCNQ2 potentiators also affect mouse Kir2.1 | shares compounds with KCNQ2 pot | HEK293 Kir2.1, FluxOR thallium flux fluorescence | activity over 3SD threshold, % at 10 µM | hit rate 2% among 1,200;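 active = fluorescence ratio rise of at least 3 SD above the vehicle-control mean, seen in both replicates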;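 note: 0% = vehicle mean plus 3 SD and 100% = vehicle minus no-stimulus blank window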
# KCNQ2 W236L pot – rat KCNQ2 W236L mutant potentiation by KCNQ2 potentiators. shares compounds with KCNQ2 pot. CHO KCNQ2-W236L, automated patch clamp current. current increase over 3SD of negative controls (%), stronger effect = higher value, % at 25 µM. hit rate 10% among 940. AID 2558;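 active = current increase at least 3 SD of the untreated controls above them in both duplicate recordings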
# Target sequence (O88943 whole entry W236L, looked up): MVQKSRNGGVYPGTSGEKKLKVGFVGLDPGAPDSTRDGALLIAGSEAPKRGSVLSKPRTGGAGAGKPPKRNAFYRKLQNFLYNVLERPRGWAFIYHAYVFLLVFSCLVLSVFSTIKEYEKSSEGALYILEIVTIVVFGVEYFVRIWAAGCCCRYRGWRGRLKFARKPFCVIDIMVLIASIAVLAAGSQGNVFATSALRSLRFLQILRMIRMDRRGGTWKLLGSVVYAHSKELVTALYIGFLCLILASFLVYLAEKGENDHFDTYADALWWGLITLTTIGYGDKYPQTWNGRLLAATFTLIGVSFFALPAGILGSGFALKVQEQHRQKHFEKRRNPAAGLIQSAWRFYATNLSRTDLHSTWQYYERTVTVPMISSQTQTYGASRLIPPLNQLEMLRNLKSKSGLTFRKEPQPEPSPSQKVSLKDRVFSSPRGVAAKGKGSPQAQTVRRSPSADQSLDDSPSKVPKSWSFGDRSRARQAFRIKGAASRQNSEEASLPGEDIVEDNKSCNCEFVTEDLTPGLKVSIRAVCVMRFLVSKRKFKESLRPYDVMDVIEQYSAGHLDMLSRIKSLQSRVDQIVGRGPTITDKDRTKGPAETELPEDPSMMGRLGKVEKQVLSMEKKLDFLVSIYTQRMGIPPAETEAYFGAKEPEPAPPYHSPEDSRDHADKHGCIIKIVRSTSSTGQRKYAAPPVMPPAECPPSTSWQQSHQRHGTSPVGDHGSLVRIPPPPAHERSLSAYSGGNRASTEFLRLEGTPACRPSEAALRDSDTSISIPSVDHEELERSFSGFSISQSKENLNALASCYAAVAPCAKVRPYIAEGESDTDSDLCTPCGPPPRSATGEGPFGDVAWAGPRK
# * marks the source's active call; other numbers are inactive results; i = inactive; nt = no result given.
SMILES,KCNQ2 pot,KCNQ2 block,Kir21 confirm,HEK293 Tl flux,others
CCN1CCN(C(=O)c2cnn3c(C(F)F)cc(-c4ccc(C)cc4)nc23)CC1,0.37,i,nt,nt,
Cc1sc2nc(C(C)C)nc(SCC(=O)NCc3ccco3)c2c1C,4.6,i,i,218%*,
COc1cccc(COC(=O)c2cc(=O)[nH]c3ccc(S(=O)(=O)N4CCOCC4)cc23)c1OC,0.65,i,nt,nt,
CCCCCC1(C)NC(=S)N(c2ccccc2)N1 (stereo not given),nt,i,nt,nt,
CC(C)C1Cc2c(sc3[nH]c(=S)n(Cc4ccccc4)c(=O)c23)CO1 (stereo not given),7.3*,i,i,396%*,CHO-K1 Tl ctr=19*;KCNQ1 pot spec=-9;KCNQ2 pot conf=52*;Kir2-1 sel=-13;KCNQ2 W236L pot=i
C=CCc1cccc(/C=N/NC(=O)c2ccccc2OC)c1O,5.2,i,nt,nt,
Cc1[nH]n(-c2ccccc2)c(=O)c1Sc1ccc(Cl)cc1,1.1,i,nt,nt,
CCN(c1cccc(C)c1)S(=O)(=O)c1ccc(-c2cc(C)no2)s1,nt,i,nt,nt,
CC1CCN(S(=O)(=O)N2CCC(C(=O)NCc3ccc4c(c3)OCO4)CC2)CC1,0.08,i,nt,nt,
COc1cccc(NC(=O)C(NC2CCCC2)c2ccccc2)c1 (stereo not given),nt,i,nt,nt,
COc1ccc(C(=O)Nc2c(-c3ccccc3)nc3ccccn23)c(OC)c1,nt,i,nt,nt,
CN1C(C(=O)c2ccccc2)=C(N)c2ccccc2S1(=O)=O,nt,i,nt,nt,
O=[N+]([O-])c1ccc(Cl)c(C[n+]2cccc3ccccc32)c1,nt,i,nt,nt,
CC(=O)c1ccc(NC(=O)CSc2nc(C3CC3)nc3ccccc23)cc1,1.1,i,nt,nt,
CCOc1cc(CN2CCC(n3nccc3NC(=O)C3CC3)CC2)ccc1O,0.03,i,nt,nt,
Cc1cnc(CN(C)Cc2c(C(=O)N3CCc4ccccc4C3)nc3ccc(Cl)cn23)[nH]1,nt,i,nt,nt,
CNCCC1Sc2ccccc2Oc2ccccc21 (stereo not given),0.93,i,42%*,i,
COc1cccc(OCc2cc(C(=O)N3CCN(c4ccccc4OC)CC3)no2)c1,nt,i,nt,nt,
O=C(Nc1ccc(Cl)cc1Cl)c1n[nH]c(Cn2cncn2)n1,7.1*,i,i,i,CHO-K1 Tl ctr=-11;KCNQ1 pot spec=50*;KCNQ2 pot conf=-9;Kir2-1 sel=-23;KCNQ2 W236L pot=i
CN(C)CCNC(=O)CCn1nc(-c2ccc(Cl)cc2)ccc1=O,0.85,i,nt,nt,
Cc1cccc(/N=C/c2nc(-c3ccccc3Br)oc2O)n1,nt,i,nt,nt,
Cc1nc2sccn2c(=O)c1S(=O)(=O)Nc1ccc(N2CCN(S(C)(=O)=O)CC2)cc1,2.7,i,nt,nt,
O=C(Nc1ccc(Cl)cc1F)C1CC1c1ccccc1 (stereo not given),7.2*,i,i,i,CHO-K1 Tl ctr=-12;KCNQ1 pot spec=28*;KCNQ2 pot conf=19*;Kir2-1 sel=-31;KCNQ2 W236L pot=i
CCCC1(C(=O)OC)NC(c2ccc(OC)c(OC)c2)C2C(=O)N(c3cccc(C(C)=O)c3)C(=O)C21 (stereo not given),nt,i,nt,nt,
c1ccc(CC2CCN(C(c3cccs3)c3nnnn3C3CCCC3)CC2)cc1 (stereo not given),nt,i,nt,nt,
SMILES,KCNQ2 pot,KCNQ2 block,Kir21 confirm,HEK293 Tl flux,others
Cc1ccc(NC(=O)CCOc2ccccc2)c(C)c1,6*,i,i,i,CHO-K1 Tl ctr=-6;KCNQ1 pot spec=49*;KCNQ2 pot conf=5.5*;Kir2-1 sel=-22;KCNQ2 W236L pot=i
CC(C)NC(=O)Nc1n[nH]c(Nc2ccc(Cl)cc2)n1,5.6*,i,i,i,CHO-K1 Tl ctr=9.6*;KCNQ1 pot spec=-21;KCNQ2 pot conf=-4;Kir2-1 sel=-27;KCNQ2 W236L pot=i
Cc1ccc(F)cc1NC(=O)CSc1ncccn1,3.2,i,nt,nt,
Cc1ccc2nc(NCCc3ccccc3)c3nncn3c2c1,nt,i,nt,nt,
CCOC(=O)c1sc(=S)n(-c2ccccc2)c1NC(C)=O,7.5*,i,nt,nt,CHO-K1 Tl ctr=35*;KCNQ1 pot spec=3.6*;KCNQ2 pot conf=7.8*;Kir2-1 sel=-61;KCNQ2 W236L pot=i
CC(Sc1ccc(Cl)cc1)C(=O)NCc1ccc2c(c1)OCO2 (stereo not given),7.7*,i,i,i,CHO-K1 Tl ctr=81*;KCNQ1 pot spec=14*;KCNQ2 pot conf=3.7*;Kir2-1 sel=-64;KCNQ2 W236L pot=i
Cc1cccn2c(=O)c3cc(S(=O)(=O)c4ccc(Br)cc4)c(=N)n(C4CCCC4)c3nc12,0.14,i,i,i,
Oc1ccc(N=Nc2ccc(Br)cc2)c(O)c1,0.38,i,nt,nt,
C=CCN(CC=C)C(=S)NC(=O)/C=C/c1ccccc1,0.7,i,nt,nt,
O=C(Nc1cccc(Cl)c1)C1CC1c1ccccc1 (stereo not given),0.27,i,nt,nt,
CCOC(=O)N1CCC(NC(=O)CSCc2nc(-c3ccc(OC)cc3)oc2C)CC1,nt,i,nt,nt,
Cn1nc(C(F)(F)F)c(/C=N/OC(=O)c2ccccc2)c1SCc1ccc(Cl)cc1,nt,i,nt,nt,
Cc1ccc(C)c(NC(=O)CN(C)C(=O)c2ccccc2Cc2ccccc2)c1,nt,i,nt,nt,
COc1c(Br)cc(Br)cc1C(=O)Nc1ccccc1N1CCCC1,nt,i,nt,nt,
O=C(O)c1ccc(S(=O)(=O)NCC2CCCO2)cc1 (stereo not given),0.18,i,nt,nt,
c1nc2nc3c(c(N4CCOCC4)n2n1)CCCC3,17*,i,i,i,
O=C(COc1coc(CN2CCN(c3ccccc3F)CC2)cc1=O)NC1CCCC1,nt,i,nt,nt,
Cc1ccc(-c2csc(N=C(N)N)n2)c(C)c1,nt,i,40%*,i,
COc1cccc(OCCOc2ccc(/C=C3/SC(=S)NC3=O)cc2)c1,7.4*,i,i,i,CHO-K1 Tl ctr=-1;KCNQ1 pot spec=-12;KCNQ2 pot conf=-6;Kir2-1 sel=-14
O=c1c(-c2ccc(Cl)cc2)[n+]([O-])c2ccccc2n1O,6.3*,i,i,220%*,CHO-K1 Tl ctr=-12;KCNQ1 pot spec=-23;KCNQ2 pot conf=-2;Kir2-1 sel=-43;KCNQ2 W236L pot=i
OCCN1CCN(CC(O)COc2ccc(Cl)cc2)CC1 (stereo not given),0.32,i,nt,nt,
COc1ccccc1N(CC(=O)N/N=C/c1ccc(C(=O)O)cc1)S(=O)(=O)c1ccc(C)cc1,0.85,i,nt,nt,
CCN(CC)S(=O)(=O)c1ccc(C)c(NC(=O)COc2ccc(Cl)cc2Br)c1,0.05,i,nt,nt,
CC1=C(C(N)=O)C(c2cccs2)n2nc(-c3cccc(Cl)c3)nc2N1 (stereo not given),5.8*,i,i,i,CHO-K1 Tl ctr=53*;KCNQ1 pot spec=-11;KCNQ2 pot conf=-4;Kir2-1 sel=-38;KCNQ2 W236L pot=0.9%*
CC(C)n1c(=S)[nH]c2ccccc2c1=O,0.52,i,nt,nt,
CC(C)Oc1ccccc1C1(c2ccccc2)NC(=O)NC1=O (stereo not given),nt,i,nt,nt,
